Our source for the GI50 values is ChEMBL document CHEMBL1201862, “PubChem BioAssay data set” (2004).

The whole screen tested about 54,000 […], of which about 4,800 (8.9%) were called active. No stated cut-off is given here; in the data, active = GI50 up to about 1.1 µM and inactive = higher. A selection follows. Entries with a potency or affinity are not part of this list.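 48-hour exposure; five concentrations; linearly interpolated endpoints. Here, GI50 denotes the concentration required for 50% inhibition of growth.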

The subject of the test is RPMI-8226. Put plainly: NCI tumour cell line growth inhibition, 48 h.
The substance “[Bis(aminomethyl)diethylsilane]tetrachloroplatinum(IV), CHEMBL2146203” gave a GI50 of 1620 nM. The figure for “[Bis(aminomethyl)pentamethylenesilane]tetrachloropaltinum(IV), CHEMBL2146204” is 4530 nM. As for “[Bis(aminomethyl)tetramethylenesilane]dichloropaltinum(II), CHEMBL2146205”, the figure is 9860 nM; as for “[Bis(aminomethyl)dimethylsilane]tetrachloroplatinum(IV), CHEMBL2146190”, 2110 nM.

“mu-(1,7-nanodiamine-N,N')bis-(cis-aminedichloroplatimum (II)), CHEMBL2146215” had a GI50 of 26200 nM.

For “[Bis(aminomethyl)tetramethylenesilane]tetrachloropaltinum(IV), CHEMBL2146189”, the GI50 amounted to 1100 nM. The figure for “[Bis(aminomethyl)ethylmethylsilane]tetrachloroplatinum(IV), CHEMBL2146192” is 1320 nM; for “cis-Bis[[(trimethylsilyl)methyl]amino]tetrachloroplatinum(IV), CHEMBL2146191” it is 1940 nM; for “[Bis(aminomethyl)pentamethylenesilane]dichloropaltinum(II), CHEMBL2146202” it is 1920 nM.

With CISPLATIN, CHEMBL11359, the GI50 amounted to 4290 nM. The figure for “[Bis(aminomethyl)dimethylsilane]dichloroplatinum (II), CHEMBL2146201” is 12200 nM.
